Test results reported in PubChem BioAssay (NCI).
Compounds without any hit were thinned out: in the full panel of roughly 83,000, 20% have a hit.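 Note: values are percent growth. 100 is the growth of untreated cells, values between 100 and 0 indicate rising inhibition; between -100 and 0 indicates cell death.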 The source made the active and inactive calls. How the source made its calls: active means growth percent below 10; inactive means the rest.

The compounds below were run on UO-31 renal (assay: NCI-60 one-dose screen, 48 h (100 = growth as untreated, 0 = no growth, -100 = all killed)). Conditions: 10 µM unless noted.

Row | Compound | growth
1 | CCOc1ccc(NC2=C(Cl)C(=O)c3nc(C)ccc3C2=O)cc1 | -65% (active)
2 | COc1cccc(/C=C(/C)c2ccc3cccc(OC)c3[o+]2)c1O | 88.8% (inactive)
3 | NC(N)=Nc1ccc(Oc2cccc(NC(N)=Nc3ccc(Cl)c(C(F)(F)F)c3)c2)cc1 | 87% (inactive)
4 | COc1ccc(CCOc2cc3c(cc2OC)CCN(C(=O)NCc2cocn2)C3c2ccc(C)cc2C)cc1 (stereo not drawn) | 24.7% (inactive)
5 | O=C1C(c2ccccc2)=C(N2CCc3ccccc32)OC1(Cl)Cl | -23.6% (active)
6 | O=C(NNc1nc2cc(F)ccc2n2c(CN3CCCC3)ccc12)c1cnccn1 | 18.7% (inactive)
7 | O=C(NNc1nc2cc(F)cc(F)c2n2cccc12)c1cnccn1 | 18.1% (inactive)
8 | O=C(O)c1ccc(-n2cc(CNc3cc(F)c(F)c(F)c3)c(-c3ccc(F)cc3)n2)cc1 | 77.4% (inactive)
9 | COc1ccc(NC2=C(Cl)C(=O)c3nc(C)ccc3C2=O)cc1OC | 100% (inactive)
10 | O=C(NNc1nc2cc(F)c(F)cc2n2c(CN3CC4CNCC4C3)ccc12)c1cnccn1 (stereo not drawn) | 14.1% (inactive)
11 | C[C@H](CCC(=O)NCc1ccc(C(=O)Nc2ccccc2N)cc1)[C@H]1CC[C@H]2[C@@H]3[C@@H](O)C[C@@H]4C[C@H](O)CC[C@]4(C)[C@H]3CC[C@]12C | 56.7% (inactive)
12 | CC(=O)c1cc(C(=O)c2ccc(Br)cc2)n2cc(C)cc(C)c12 | 84.8% (inactive)
13 | NC(=O)c1cccc(-n2ccc3cc(NC(=O)Nc4ccc(N5CCOCC5)c(C(F)(F)F)c4)ccc32)n1 | 4.85% (active)
